Screening results as filed in PubChem.
An excerpt weighted towards active compounds, which were near 2.8% of everything screened.
SENP8 block-1 = SENP8 (human) protease inhibition. Q96LD8. recombinant SENP8, Nedd8 substrate fluorescence. inhibition, % at 20 µM. actives 0.64% (n = 360,000); in the data active = inhibition mostly above about 40%, no sharp cut-off; inactive = mostly below about 27%
Target sequence (Q96LD8 whole entry, looked up): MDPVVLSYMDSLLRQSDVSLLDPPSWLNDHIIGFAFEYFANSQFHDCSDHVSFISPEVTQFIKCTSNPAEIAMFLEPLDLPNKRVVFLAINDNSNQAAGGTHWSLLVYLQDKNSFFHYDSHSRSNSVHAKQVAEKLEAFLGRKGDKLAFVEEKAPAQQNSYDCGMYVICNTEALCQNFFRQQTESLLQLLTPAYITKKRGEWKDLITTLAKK
SENP8 block-2 = SENP8 protease inhibition; purified SENP8, Z-RLRGG-aminoluciferin cleavage, luminescence; inhibition, % at 10 µM; AID 2540; actives 1.2% (n = 330,000); in the data active = inhibition above about 50%
SENP6 block = SENP6 protease inhibition. Q9GZR1. Recombinant SENP6 catalytic domain, aminoluciferin luminescence. inhibition, % at 10 µM. actives 1.8% (n = 330,000). AID 2599;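 active = inhibition above about 50% at the single tested dose, limit read from the data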;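 also: plate controls were DMSO wells with enzyme for no effect and DMSO wells lacking enzyme for full effect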
SENP7 block = SENP7 protease inhibition. recombinant SENP7, Z-RLRGG-aminoluciferin luminescence, 40 min. inhibition, % at 5 µM. actives 1.5% (n = 330,000). AID 434973;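 active = inhibition above about 50% at the single test dose, limit read from the data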;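 also: plate controls were DMSO with enzyme for no effect and no enzyme buffer wells for full effect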
HSP90 refold inh = blocks HSP90-mediated luciferase refolding in reticulocyte lysate | Rabbit reticulocyte lysate, luciferase refolding luminescence, 3 h | inhibition, % at 5.6 µM | actives 0.91% (n = 290,000) | AID 1789;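 active = inhibition above the screen-wide mean plus 3 SD, computed separately per campaign, cut at about 16% in these data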;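 also: 0% = DMSO wells and 100% = 60 µM geldanamycin wells; inhibitors lower the luminescence because luciferase stays unfolded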
Platelet DG rel = platelet dense granule release activity; human platelet-rich plasma, SFLLRN dense granule ATP release, luminescence; inhibition, %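 (compounds screened at 7.5 µM in platelet-rich plasma)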; actives 0.22% (n = 300,000); AID 1663;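 active = mean replicate score, as percent of positive control, at or above 50; inconclusive = mean below 50 but at least one replicate at or above 50; inactive = mean and every replicate below 50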
SENP8 conf = human SENP8 inhibition, confirmed; shares compounds with SENP7 block; Recombinant SENP8, Z-RLRGG-aminoluciferin luminescence, 60 min; inhibition, % at 12.5 µM; actives 40% (n = 6,200);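 active = mean inhibition across replicates above about 50%, limit read from the data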
SENP6 conf = human SENP6 inhibition, confirmed; shares compounds with SENP7 block; recombinant SENP6, Z-RLRGG-aminoluciferin luminescence; inhibition, % at 12.5 µM; actives 58% (n = 6,200); AID 488915
SENP7 conf = human SENP7 inhibition, confirmed | recombinant SENP7, Z-RLRGG-aminoluciferin luminescence, 40 min | shares compounds with SENP7 block | inhibition, % at 12.5 µM | actives 69% (n = 6,200)
Casp3 select = inhibits human caspase-3 in SENP selectivity test. shares compounds with SENP7 block. purified caspase-3, Z-DEVD-aminoluciferin luminescence, 60 min. inhibition, % at 12.5 µM. actives 60% (n = 6,200). AID 488918;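 active = mean inhibition above about 50%, limit read from the data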;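 also: plate controls were enzyme with DMSO for no effect and wells without caspase-3 for full effect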
Target sequence (P42574 28-227 limits assumed): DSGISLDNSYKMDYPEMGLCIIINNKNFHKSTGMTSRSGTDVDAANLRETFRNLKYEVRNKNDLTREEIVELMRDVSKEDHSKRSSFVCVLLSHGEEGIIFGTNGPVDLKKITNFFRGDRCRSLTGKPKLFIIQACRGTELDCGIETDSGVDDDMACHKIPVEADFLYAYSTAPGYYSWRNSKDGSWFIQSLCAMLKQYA
SENP luc ctr = interferes with luciferase luminescence in SENP counter-screen; shares compounds with SENP7 block; Pre-incubated SENP8/Z-RLRGG-aminoluciferin, luciferase luminescence interference; inhibition, % at 12.5 µM; actives 39% (n = 6,200); AID 488919;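 active = mean inhibition above about 50% when retested at one dose, limit read from the data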;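 also: plate controls were DMSO wells with completed reaction for no effect and substrate without enzyme for full effect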
Starred values were filed as active, the others as inactive.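 The calls were made as follows, unless noted: active = mean inhibition above about 50% in the one-dose retest (limit read from the data); inactive = the rest.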

For COc1ccc(/C(N)=N/OC(=O)c2ccc3c(c2)OCO3)cc1OC the results were SENP8 block-1 1, SENP8 block-2 75*, SENP6 block 83*, SENP7 block 84*, HSP90 refold inh -2, Platelet DG rel 0, SENP8 conf -23, SENP6 conf -12, SENP7 conf 19, Casp3 select 24 and SENP luc ctr 2.
For COc1cccc2sc(Nc3nnc(-c4ccc(F)cc4)o3)nc12 the results were SENP8 block-1 -411, SENP8 block-2 44, SENP6 block 75*, SENP7 block 43, HSP90 refold inh -1, Platelet DG rel -2, SENP8 conf 31, SENP6 conf 42, SENP7 conf 86*, Casp3 select 66* and SENP luc ctr 6.
COCCn1c(C)cc(C(=O)COC(=O)c2cccnc2SC)c1C was read as SENP8 block-1 7, SENP8 block-2 78*, SENP6 block 87*, SENP7 block 85*, SENP8 conf 86*, SENP6 conf 86*, SENP7 conf 98*, Casp3 select 91* and SENP luc ctr 69*.
Screening CCC(=O)N1CCc2cc(S(=O)(=O)CCC(=O)N3CCN(c4ccc(F)cc4)CC3)ccc21 returned SENP8 block-1 6, SENP8 block-2 0, SENP6 block 3, SENP7 block -2, HSP90 refold inh 0 and Platelet DG rel -4.
For CCOC(=O)c1cnc(-c2ccccc2)nc1N the results were SENP8 block-1 10, SENP8 block-2 24, SENP6 block 69*, SENP7 block 51*, HSP90 refold inh -2, Platelet DG rel 3, SENP8 conf 53*, SENP6 conf 54*, SENP7 conf 81*, Casp3 select 70* and SENP luc ctr 52*.
CC(C)N1CCCC(C)(C(=O)Nc2nc3ccccc3[nH]2)C1 (stereo not given) was read as SENP8 block-1 15.
`COc1ccc(C2NS(=O)(=O)OCC2C)cc1` (stereo not given) gave SENP8 block-1 3, SENP8 block-2 3, SENP6 block -9, SENP7 block 8, HSP90 refold inh -5 and Platelet DG rel -5.
`CC(=O)C(C(C)=O)c1c(Cl)c(O)c(O)c2c(C(=O)c3ccccc3)coc12` gave SENP8 block-1 29, SENP8 block-2 -10, SENP6 block -28, SENP7 block -6, HSP90 refold inh 0 and Platelet DG rel 3.
Screening Cc1cccc(C(=O)Oc2ccc(/C=N/O)cc2)c1 returned SENP8 block-1 5, SENP8 block-2 69*, SENP6 block 76*, SENP7 block 3, HSP90 refold inh 1, Platelet DG rel 3, SENP8 conf 77*, SENP6 conf 73*, SENP7 conf 89*, Casp3 select 74* and SENP luc ctr 73*.
`Cc1ccc(/C=N/OC(=O)c2nn(C)cc2Cl)cc1` gave SENP8 block-1 8, SENP8 block-2 50*, SENP6 block 66*, SENP7 block 66*, HSP90 refold inh -2, Platelet DG rel 5, SENP8 conf -5, SENP6 conf 21, SENP7 conf 62*, Casp3 select 34 and SENP luc ctr 49.
Screening O=C1/C(=C/c2ccccc2)CCCc2ccccc21 returned SENP8 block-1 16, SENP8 block-2 76*, SENP6 block 70*, SENP7 block 66*, HSP90 refold inh -1, Platelet DG rel 5, SENP8 conf 89*, SENP6 conf 93*, SENP7 conf 97*, Casp3 select 76* and SENP luc ctr 83*.
`CCc1nc2ccc(C(=O)Nc3cccc(NS(C)(=O)=O)c3)cn2c1N(CC)CCOC` gave SENP8 block-1 1.
For CCc1ccc(C=C2SC(=S)N(CCCC(=O)Nc3ccc(C(=O)O)cc3)C2=O)cc1 the results were SENP8 block-1 13.
`CN1c2cccc3cccc(c23)N(C)C1(C)C` gave SENP8 block-1 -320, SENP8 block-2 12, SENP6 block 72*, SENP7 block 37, HSP90 refold inh 6, Platelet DG rel -19, SENP8 conf -3, SENP6 conf 4, SENP7 conf -4, Casp3 select -4 and SENP luc ctr -5.
`CN(CC(=O)Nc1ccc(F)cc1)C(=O)COC(=O)c1ccc(-c2ccccc2)cc1` gave SENP8 block-1 2, SENP8 block-2 -12, SENP6 block -22, SENP7 block 9 and Platelet DG rel -1.
For CC1CCCC(C)N1CCNC(=O)CCc1nnc2n(Cc3ccccc3)c(=O)c3ccccc3n12 (stereo not given) the results were SENP8 block-1 -3, SENP8 block-2 -4, SENP6 block 6, SENP7 block 1, HSP90 refold inh -7 and Platelet DG rel 0.
Cc1ccc(NC2CNC(=O)NC2=O)cc1C (stereo not given) was read as SENP8 block-1 7.
For Cc1[nH]c2ccccc2c1/C=C/c1nc2ccccc2c(=O)[nH]1 the results were SENP8 block-1 -406, SENP8 block-2 -16, SENP6 block -5, SENP7 block 3, HSP90 refold inh -1 and Platelet DG rel 4.
`NS(=O)(=O)c1ccc(CCNC(=O)COC(=O)CCc2c[nH]c3ccccc23)cc1` gave SENP8 block-1 -1, SENP8 block-2 -14, SENP6 block 13 and SENP7 block -4.
For Cc1cc(C)n(CC(=O)Nc2ccc3c(c2)OCO3)c(=O)c1C#N the results were SENP8 block-1 -5, SENP8 block-2 -6, SENP6 block -8, SENP7 block 3 and Platelet DG rel 21.
